# Laboratory results: PubChem BioAssay AID1259415 (National Center for Advancing Translational Sciences (NCATS), 2018)
# Out of some 410,000 compounds screened, about 18,000 (4.4%) were called active. Roughly 7% stayed inconclusive and do not appear here. Cut-off read from the data, not from the text of the source: active = activity change below about -60%; inconclusive = no clear call, values can overlap the other calls; inactive = above about -39%. This excerpt belongs to a sample that is enriched for actives.
# Test: qHTS Assay for inhibitors of the human cytomegalovirus (HCMV)
# Settings: HFF cells, HCMV-luciferase reporter, 72 h; at 57.5 µM; stronger effect = lower value
# Method in brief: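 Inhibition of viral replication was scored as loss of reporter luminescence in HFFs infected with HCMV-luciferase (MOI 1 PFU/cell) for 72 h; compounds tested at 2 doses, normalized to buffer and Salinomycin controls.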
# % is set by controls: 0 for no effect and ±100 for the full control effect.
row,SMILES,"activity change, negative = inhibition"
1,Cc1cc(C(=O)NC2CC(C)(C)Cc3c2cnn3-c2ccccc2)n[nH]1 (stereo not drawn),-4.62% (inactive)
2,Cn1cnc(S(=O)(=O)Nc2ccc3c(c2)OCCO3)c1,30.3% (inactive)
3,O=C(CCNC(=O)c1ccc([N+](=O)[O-])cc1)Nc1ccccc1N1CCOCC1,-0.0167% (inactive)
4,Cc1ccc(NC(=O)CC2C(=O)N(Cc3ccccc3)C(=S)N2NC(=O)c2cccc(F)c2)c(C)c1 (stereo not drawn),-70.8% (active)
5,Cc1ccc(NC(=O)CN2CCCCC2)c2c1CC(C)(C)O2,-63% (active)
6,COc1cc2c(cc1OC)C(c1ccccc1Br)NC(=O)C2 (stereo not drawn),-67.4% (active)
7,O=C(Nc1ccc(CSc2ccccc2)cc1)c1ccc(CN2CCOCC2)cc1,-79.7% (active)
8,CN(C(=O)CN1C(=O)S/C(=C\c2ccccc2F)C1=O)C1CCS(=O)(=O)C1 (stereo not drawn),-18.9% (inactive)
9,CCSc1ccccc1C(=O)Nc1ccc2c(c1)OCO2,8.91% (inactive)
10,COC(=O)c1ccc(NC(=O)c2cc3c(CO)cnc(C)c3oc2=Nc2cccc(C(N)=O)c2)cc1,-2.9% (inactive)
11,Cc1cc([N+](=O)[O-])c(NC2CCCCC2)c([N+](=O)[O-])c1,-18.1% (inactive)
12,COc1ccc(-n2c(SC)nc3sc4c(c3c2=O)CCN(C(C)=O)C4)cc1,24.9% (inactive)
13,c1ccc(-c2nc(NCc3ccco3)c3ccccc3n2)cc1,-68% (active)
14,CN(C)c1ccc(C(CNS(=O)(=O)c2cc(F)ccc2F)N2CCOCC2)cc1 (stereo not drawn),-0.38% (inactive)
15,CC1(C(=O)Nc2ccc3c(c2)OCCO3)CCN1C(=O)Cc1cc(F)ccc1F (stereo not drawn),20.3% (inactive)
16,CCOC(=O)c1cc2c(=O)n3ccccc3nc2n(Cc2ccco2)c1=NC(=O)c1ccc(F)cc1,-0.814% (inactive)
17,Cc1nn(-c2nc(-c3ccccc3)cc(C(F)(F)F)n2)c(C)c1Cl,-14.9% (inactive)
18,COc1ccc(CNCCc2c[nH]c3ccccc23)cc1OC,4.34% (inactive)
19,COc1ccc(S(=O)(=O)n2nc(C)c(S(=O)(=O)N3CCCCCC3)c2C)cc1,-17.6% (inactive)
20,COc1ccc(NC(=O)CSc2nc3ccccc3[nH]2)cc1,2.79% (inactive)
21,CCOc1ccc(NC(=O)CCc2c(C)nn(-c3ccc(N4CCCC4)nn3)c2C)cc1,-23.2% (inactive)
22,COc1cc(Cl)c(NC(=O)CC(C)S(=O)(=O)c2cc3c(cc2C)NC(=O)CO3)c(OC)c1 (stereo not drawn),-4.28% (inactive)
23,COc1ccc(C(=O)COC(=O)C(O)c2ccccc2)c(OC)c1 (stereo not drawn),-26% (inactive)
24,COCCNC(=O)c1ccc2c(c1)N=C(C)c1cc(C)ccc1S2,-83.7% (active)
25,COc1ccc2cc(CNc3ccc(OC)c(OC)c3)c(=O)n(CC(=O)Nc3ccccc3F)c2c1,9.9% (inactive)
26,Cc1cccc(NC(=S)N2CCC(C(=O)c3ccc(F)cc3)CC2)c1,15% (inactive)
27,Cc1nn2c(=O)cc(COC(=O)CNC(=O)c3ccc(F)cc3)nc2s1,-0.933% (inactive)
28,COc1ccc(C(C[N+](=O)[O-])n2nc(C)cc2C)cc1 (stereo not drawn),-11% (inactive)
